# Compound activity deposited in PubChem by National Center for Advancing Translational Sciences (NCATS).
# G9a block – blocks human histone lysine methyltransferase G9a; AID 504332; Potency, µM (titrated, usually from 102 µM), for the others: top-dose activity, negative = inhibition, usual class: inhibitors; 8.8% of 350,000 active; G9a H3K9 monomethylation, AlphaScreen, 2 h; Q96KQ7; further: on the % scale 0 is the no-effect control and ±100 the full control effect; nearly all actives have a fitted effect of over 75% in size
#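 Using a bead-based AlphaScreen, monomethylated H3K9 product from 2 h room-temperature reactions (G9a 20 nM, peptide 500 nM, SAM 20 uM) was detected with 0.5 ug/mL rabbit anti-H3K9me1 antibody.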
# PLK1 PBD inh – blocks phosphopeptide binding to human PLK1 polo-box domain. AID 720504. 2.8% of 360,000 active. Potency, µM, inactives show max response, negative = inhibition, most hits filed as inhibitors. Plk1 PBD binding of FITC phosphopeptide, fluorescence polarization; further: series mostly up to about 57 µM; on the % scale 0 is the no-effect control and ±100 the full control effect; nearly all actives have a fitted effect of over 65% in size
# JMJD2A Tudor – JMJD2A Tudor domain (human) inhibition; O75164; AlphaScreen JMJD2A-Tudor / H3K4me3 peptide binding; Potency, µM (top dose mostly 114 µM), for inactives: at the highest dose activity change, negative = inhibition, hits mostly inhibitors; 4.4% of 390,000 active; further: on the % scale 0 is the no-effect control and ±100 the full control effect; nearly all actives have a fitted effect of over 50% in size
# VDR inhibitor – vitamin D3 receptor (human) inhibition. Potency, µM, for the others: max response, negative = inhibition, actives largely listed as inhibitors. VDR-SRC2-3 peptide fluorescence polarization, 2 h. 0.93% of 400,000 active; further: on the % scale 0 is the no-effect control and ±100 the full control effect
#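 After 23 nl compound addition and a short centrifugation, plates sat for 2 hours at ambient temperature; polarization of fluorescence then indicated loss of VDR binding to peptide SRC2-3.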
# HP1b binding inh – HP1-beta chromodomain-methylated histone interaction inhibition; P83916; AlphaScreen HP1-beta / biotin-H3K9me3 peptide binding; Potency, µM (top dose mostly 114 µM), inactives show at the highest dose activity change, negative = inhibition, hits mostly inhibitors; 0.56% of 390,000 active; AID 540317; further: nearly all actives have a fitted effect of over 70% in size
#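 HP1-beta protein (50 nM final) preincubated 30 min at room temperature with biotinylated H3(1-18)K9me3 peptide (50 nM) in PBS pH 7.4, 0.01% Tween-20, then compound added for 30 min. AlphaScreen streptavidin donor/nickel chelate acceptor beads (10 ug/mL final), 30 min dark, luminescence read.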
# BAZ2B inh – blocks human BAZ2B; Potency, µM (series often up to 114 µM), inactives show at the highest dose activity change, negative = inhibition, hits mostly inhibitors; AlphaScreen BAZ2B-H3K14Ac peptide displacement; AID 504333; Q9UIF8; 4.4% of 360,000 active; further: on the % scale 0 is the no-effect control and ±100 the full control effect; nearly all actives have a fitted effect of over 60% in size
#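 Compounds, titrated to a top concentration of 110 uM, were incubated 30 min at room temperature with preformed BAZ2B/acetyl-K14 H3 peptide complex (50 nM each). Proximity signal was measured by AlphaScreen after 20 min with beads.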
# An asterisk follows results filed as active; ? = inconclusive; nt = not tested or not shown; [ ] = remark or other dose. Sampled rows, rich in hits. Any-hit rate of the full collection: about 11%. The call rests on the fitted dose curve; in most records, active means well fitted curve in the direction sought with a large enough effect; inconclusive means small, poorly fitted or top-dose-only effect, or another doubt; inactive means no such curve, though single readings can be large; an effect the other way counts as inactive or inconclusive. Potency means the concentration at half of the fitted maximal effect.
SMILES,G9a block,PLK1 PBD inh,JMJD2A Tudor,VDR inhibitor,HP1b binding inh,BAZ2B inh
CCOC(=O)c1[nH]c2ccc(F)cc2c1NC(=O)c1ccccc1C(=O)O,14µM*,-9%,-13%,-11%,52%,-12%
O=C(OC1Cn2c(=O)ccc(=O)n2C1)c1ccccc1,1%,-24%,-19%[57.1 µM],-5%,?,0%
Cc1ccccc1NC(=O)C1CC(=O)n2ncnc2N1 (stereo not drawn),45µM*,4%,7%,-19%,67%,-18%
CNC(=S)Nc1cc(S(=O)(=O)Nc2cc(Cl)ccc2Cl)ccc1N1CCCC1,50µM*,?,?,17%,-8%,-38%
CCOc1cc(CNC(=O)c2cc(-c3ccc(Cl)s3)nc3ccccc23)ccc1OC,1%[59 µM],nt,2%,-15%,44%,-1%
COc1ccc(Cn2c(SCc3ccc(C(=O)NCc4ccccc4F)cc3)nc3cccnc32)cc1,6%[59 µM],nt,-15%,4%,38%,0%
CSc1nc(NCc2ccccc2)c2c3c(sc2n1)CN(C)CC3,40µM*,-11%,?,-3%,-2%,-14%
Cc1ccc(N2C(=O)N(CC(=O)N3c4ccccc4CC3C)C(=O)C2C)cc1 (stereo not drawn),45µM*,-9%,-16%,-18%,16%,-5%
CC(=O)Nc1ccc(NS(=O)(=O)c2cc(-c3n[nH]c(=O)c4ccccc34)ccc2C)cc1,-26%,-11%,-17%,7%,3%,79µM*
COc1ccc(/C=C/C(=O)NC(=S)NNC(=O)c2cccnc2)cc1,?,-2%,-17%,2%,10%,2%
COc1cccc(NC(=O)C(C)Sc2nnc(C3CC3)n2C2CC2)c1 (stereo not drawn),-12%[12.7 µM],-3%,-8%,17%,30%,11%
CCOC(=O)C(CC)Sc1ccc2nnc(CCNS(=O)(=O)c3ccc(C)cc3)n2n1 (stereo not drawn),0%[59 µM],nt,5%,1%,61%,-12%
CCN1CCN(C(c2ccccc2)c2nnnn2Cc2ccccc2)CC1 (stereo not drawn),?,-15%,-36%,0%,71%,?
CCc1ccc2c(CN3CCc4cc(OC)c(OC)cc4C3)cc(=O)oc2c1,8.9µM*,4%,-16%,-16%,33%,-37%
COc1ccc(/C=N/Nc2ncc(Br)cn2)c(OC)c1,32%[12.7 µM],?,50µM*,-26%,24%,19%
COc1cccc(NC(=O)Nc2ccccc2SC)c1,6%,19µM*,-32%,-8%,13%,-19%
CC(Sc1nnc(-c2ccco2)n1C)C(=O)Nc1nccs1 (stereo not drawn),-31%,-2%,32µM*,-19%,21%,-33%
COc1cc(CNC(=O)c2cc3ccccc3oc2=O)cc(OC)c1OC,nt,-3%,-8%,10%,4%,nt
O=C(CN1C(=O)COc2ccc(S(=O)(=O)NC3CCCC3)cc21)NCc1ccc(Cl)cc1,-1%[59 µM],nt,-7%,10%,16%,2%
Clc1ccccc1CSc1nnc(Cn2cnc3ccccc32)n1-c1ccccc1,?,-6%,-8%,-4%,71%,1%
COC(=O)c1ccccc1NS(=O)(=O)c1cc2c(cc1C)N(C)CCO2,-9%[59 µM],nt,-6%,-9%,23%,?
COc1ccc(C2C(C(=O)c3ccco3)=C(O)C(=O)N2CCN2CCOCC2)cc1 (stereo not drawn),50µM*,-1%,?,16%,20%,-16%
O=C(Nc1nnc(SCC(=O)N2CCCCC2)s1)C1CCCCC1,4µM*,-25%,-33%,3%,14%,-1%
COc1ccc(NC(=O)CN2C(=O)CSC(C)C2=O)cc1 (stereo not drawn),-2%,21µM*,?,-29%,-15%,-19%
COCCNC(=S)Nc1ccc2nc(N3CCCC3)cc(C)c2c1,71µM*,-8%,-18%,-2%,-9%,-1%
SMILES,G9a block,PLK1 PBD inh,JMJD2A Tudor,VDR inhibitor,HP1b binding inh,BAZ2B inh
O=C(CSc1nncn2c1cc1occc12)Nc1ccccc1C(F)(F)F,-1%[59 µM],nt,-31%,-3%,9%,-17%
O=C1NNC(c2ccccc2)=N/C1=C\c1ccccc1,nt,0%,-2%,?,50%,-3%
CCOc1ccc(C2c3c(oc4ccc(C)cc4c3=O)C(=O)N2Cc2ccc3c(c2)OCO3)cc1OC (stereo not drawn),?,nt,-22%,6%,83%,32%
CN(C)c1ccc2c(O)cc(=O)n(C)c2c1,?,-28%,-22%,32µM*,23%,3%
O=C(COc1ccccc1)Nc1nnc(-c2ccc3c(c2)CCCC3)o1,1%[59 µM],-13%,-16%,-27%,44%,-2%
CCOc1ccc(S(=O)(=O)Nc2cc(SCC(=O)O)c(O)c3ccccc23)cc1,?,1.7µM*,22µM*,18µM*,13µM*,50µM*
COc1cc(OC)c(NC(=O)Cc2c(C(=O)O)c(C)cn2C)cc1Cl,10%[59 µM],nt,-20%,9%,-11%,?
COc1cc(C(=S)N2CCC(C(N)=O)CC2)ccc1O,?,27µM*,-3%[11.4 µM],-22%,-17%,6%
COc1cc2c(cc1OC)-c1cc(Nc3ccc(C(=O)O)cc3)nc(=O)n1CC2,?,-12%,?,-27%,?,71µM*
Fc1ccc(N2CCN(C3=Nc4cccc5cccc3c45)CC2)cc1,40µM*,-3%,25µM*,-8%,?,35µM*
Cc1oc(-c2cccc(Cl)c2)nc1CSc1nc2ncccc2[nH]1,?,nt,-17%,-2%,16%,-2%
COc1ccc2c(CN3CCCCCCC3)cc(=O)oc2c1,nt,-19%,nt,nt,nt,nt
O=C(Nc1ccc2c(c1)CCC2)c1cc(S(=O)(=O)Nc2ccc(F)cc2)c(Cl)cc1Cl,10µM*,-11%,?,2%,-4%,-7%
Cc1cc(C)cc(NC(=O)NCCn2nnc3cc(S(=O)(=O)N(C)C)ccc32)c1,0%[59 µM],nt,-7%,25%,19%,-12%
Cc1c(C(=O)NCCc2ccc(Cl)cc2)sc2nc3n(c(=O)c12)CCC3,nt,-9%,-12%,15%,20%,-2%
O=C(O)c1ccc(-n2c(-c3ccccc3)n[nH]c2=S)cc1,?,-7%,28µM*,7%,34%,-3%
CCN(Cc1ccccc1)S(=O)(=O)c1ccc(C(=O)N(CCCN(C)C)c2nc3cc(OC)ccc3s2)cc1,45µM*,1%,?,-6%,-11%,?
COc1cc(N)c(Cl)cc1C(=O)OCCCN1CCCCC1,31%[59 µM],nt,nt,-5%,nt,nt
O=C(c1ccc(-c2ccccc2)cc1)N1CCN(c2ccccn2)CC1,-25%,-4%,-15%,-9%,27%,?
COc1cccc(NC(=O)Cn2cc(S(=O)(=O)Cc3ccccc3F)c3ccccc32)c1,-3%[59 µM],nt,-13%,9%,5%,-12%
CCCCS(=O)(=O)c1oc(-c2cccs2)nc1S(=O)(=O)c1ccc(F)cc1,?,nt,-13%,10µM*,42%,-2%
O=C(O)c1ccccc1NS(=O)(=O)c1ccc(N/N=C/c2ccc(O)c(O)c2)c([N+](=O)[O-])c1,nt,?,28µM*,-11%,14µM*,nt
CN1CCN(C2=C(Cl)C(=O)N(C3CCCCC3)C2=O)CC1,40µM*,-8%,-18%,1%,36%,1%
Cc1ccnc(NC(=O)Cc2ccc(-c3ccccc3)cc2)c1,57%,0%,13%,-5%,61%,-15%
COCCN(CCOC)S(=O)(=O)c1ccc(C(=O)Nc2nnc(C3CC3)o2)cc1,10%[12.7 µM],-4%,10µM*,7%,26%,32µM*
